Source: PubChem BioAssay AID624273 (Broad Institute, 2012)
Out of some 1,000 compounds screened, about 230 (23%) were called active. Inconclusive results (about 1%) are left out. The list shows a part of the results. Potency and affinity values are given separately. Values without a mark were called inactive. The rule behind the calls is not given here.

Target: Long-chain-fatty-acid--AMP ligase FadD28 (Mycobacterium tuberculosis (strain ATCC 25618 / H37Rv)) (UniProt P9WQ59)
Assay: inhibitors of FadD28 bisubstrate probe binding, dose response, biochemical, fluorescence polarization, cherry-pick (AID 624273)
Conditions: series mostly up to 50 µM; activity change, negative = inhibition: at the top concentration

Sequence of Long-chain-fatty-acid--AMP ligase FadD28 (Mycobacterium tuberculosis (strain ATCC 25618 / H37Rv)) (P9WQ59 whole entry, looked up): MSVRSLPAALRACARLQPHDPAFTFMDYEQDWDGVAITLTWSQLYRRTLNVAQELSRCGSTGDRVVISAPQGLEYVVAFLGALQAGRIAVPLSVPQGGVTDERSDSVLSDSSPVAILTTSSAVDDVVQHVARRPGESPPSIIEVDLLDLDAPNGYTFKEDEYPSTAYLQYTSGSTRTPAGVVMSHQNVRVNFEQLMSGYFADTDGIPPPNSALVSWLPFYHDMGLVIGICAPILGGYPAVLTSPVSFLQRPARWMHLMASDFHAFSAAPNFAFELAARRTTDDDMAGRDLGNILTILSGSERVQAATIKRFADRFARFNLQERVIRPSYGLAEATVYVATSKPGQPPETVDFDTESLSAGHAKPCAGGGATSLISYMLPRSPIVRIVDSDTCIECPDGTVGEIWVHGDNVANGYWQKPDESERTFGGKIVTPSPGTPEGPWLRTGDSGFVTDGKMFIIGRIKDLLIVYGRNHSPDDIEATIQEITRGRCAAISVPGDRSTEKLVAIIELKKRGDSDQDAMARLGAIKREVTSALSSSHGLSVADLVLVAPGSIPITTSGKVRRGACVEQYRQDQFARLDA

| Compound | activity change, negative = inhibition |
| --- | --- |
| COc1ccc(N2CCN(C(CNC(=O)COc3ccccc3)c3ccco3)CC2)cc1 (centres undefined) | -5.99% |
| O=C(c1ccc(=O)[nH]n1)N1CCN(S(=O)(=O)c2cccc(F)c2)CC1 | -3.38% |
| O=C(N/C(=C/c1ccc(Br)cc1)C(=O)N1CCCC1)c1ccccc1F | 0.325% |
| FC(F)(F)c1cnc(C(c2ccccn2)c2ncn[nH]2)c(Cl)c1 (centres undefined) | -1.87% |
| COc1cc2c3c(c1)/C(=C1/SC(NC(C)=O)=NC1=O)C(=O)N3C(C)(C)C=C2C | -7.72% |
| Cc1ccc(NC(=O)C2CC(=O)N(c3ccc4c5c(cccc35)CC4)C2)cc1 (centres undefined) | -3.61% |
| CCc1ccc(CN(C)Cc2nc(Cc3cccc(C(F)(F)F)c3)no2)nc1 | -6.49% |
| COc1ccc(C(=O)NCC(=O)OCC(=O)NCc2cccs2)cc1 | -4.01% |
| CCn1c(C)c(C)c2cc(C(=O)N3CCCC3)ccc21 | -7.83% |
| CCc1ccccc1OCC(=O)Nc1ccc(S(N)(=O)=O)cc1 | -6.55% |
| COc1ccc(CSCC(=O)Nc2ccc(S(=O)(=O)N3CCCCCC3)cc2)cc1 | -11.3% |
| Cn1cc(S(=O)(=O)N2CCCC2)cc1C(=O)NCCc1ccccc1 | -3.16% |
| COc1cccc(OC)c1OCCN(C)C | -5.82% |
| COc1cccc(CCNCc2ccc(SC)cc2)c1 | -2.97% |
| O=C(NCc1cccnc1)c1cc(-c2ccccc2)on1 | -4.29% |
| Cc1cccc2sc(NNC(=O)c3ccc(S(=O)(=O)N4CCCC(C)C4)cc3)nc12 (centres undefined) | -12.8% |
| CCOc1ccc(S(=O)(=O)N2CCN(C(=S)NCC3CCCO3)CC2)cc1 (centres undefined) | 0.383% |
| CN(C)/C=C/C(=O)c1ccc([N+](=O)[O-])c(CS(=O)(=O)c2ccc(Cl)cc2)c1 | -7.3% |
| Cc1cc(C)cc(N(C(=O)C(F)(F)F)C(C(=O)NC2CCCCC2)c2cccs2)c1 (centres undefined) | -6.68% |
| CCc1cccc2c(C(=O)CN3C(=O)NC4(CCCCC4)C3=O)c[nH]c12 | 7.34% |
| Cc1ccc(C)c(C(=O)CN2C(=O)C(=O)N(C3CCCC3)C2=O)c1 | -9.13% |
| O=c1oc2c(CN3CCOCC3)c(O)c(Cl)cc2c2c1CCCC2 | -3.73% |
| CCCCCCCCSc1nnc(CSc2nc3nc(C)cc(C)n3n2)o1 | -7.29% |
| CCc1ccccc1Nc1nc(-c2cccnc2)cs1 | -0.984% |
| CC1CCCCN1C(=O)CCS(=O)(=O)c1cccc2nonc12 (centres undefined) | -2.59% |
| CSc1ccc(NC(=O)Nc2ccc(C(=O)NCC(=O)O)cc2)cc1 | -4.74% |
| CCCCCCCCCCCCCCCC(=O)Nc1ccn(C2OC(CO)C(O)C2O)c(=O)n1 (centres undefined) | -11.5% |
| COc1ccc(-c2noc(CNC(=O)c3ccc4c(c3)OCO4)n2)cc1 | -5.61% |
| O=[N+]([O-])c1cc(C(F)(F)F)ccc1NCCc1c[nH]c2ccc(O)cc12 | -25.5% |
